# Assay results reported in PubChem BioAssay (EPA / NIEHS).
# Activity calls are given as the source filed them. Rule for the calls: active = hit-call score of the fitted dose curve at least 0.9, where 1 is the maximum; inactive = score below 0.9.
# Read-out: Actin alpha 1 (ACTA1), ACTA1 (gene 58)
# Experiment: BSK_MyoF_ACTA1: BioMAP Diversity Plus: MyoF Assay for Actin alpha 1 (ACTA1) Biomarker Activity (AID 2284244)
# Settings: primary human lung fibroblasts
# Method: BSK_MyoF is a cell-based, multiplexed-readout assay that uses lung fibroblasts, […], with measurements taken at 24 hours after chemical dosing in a microplate: 96-well plate.BSK_MyoF_ACTA1 is an assay component measured in the BSK_MyoF assay. It measures a-SMA antibody related to regulation of gene expression using ELISA technology.Data from the assay component BSK_MyoF_ACTA1 was analyzed at the endpoint, BSK_MyoF_ACTA1, in the positive analysis fitting direction relative to DMSO as the negative control and baseline of activity. Using a type of binding reporter, gain or loss-of-signal activity can be used to understand protein changes. To generalize the intended target to other relatable targets, this assay endpoint is annotated to the 'cell adhesion molecules' intended target family, where the subfamily is 'actin'.
# The levels of cell surface (or secreted, indicated by the prefix "s") biomarker endpoints were measured by ELISA. Overt cytotoxicity to cells in confluent adherent cultures (all systems other than the BT system) was assessed by measuring total protein levels using sulforhodamine B (SRB) staining in parallel cultures at the time of biomarker measurements, indicated as SRB endpoints. For proliferation assays for adherent cell types, individual cell types are cultured at sub-confluence and relative cell numbers quantified by SRB staining at time points optimized for each system (48 h: 3C and CASM3C systems; 72 h: BT and HDF3CGF systems; 96 h: SAg system). SRB was performed by staining cells with 0.1% SRB after fixation with 10% TCA and reading wells at 560 nm.Viability and proliferation of PBMC (T cells) was quantified by Alamar Blue reduction for the SAg and BT systems. For PBMC viability (referred to as PBMC Cytotoxicity within the assay endpoint names), cells were plated (75,000/well in a 96-well plate) and then chemical samples added for 1 h before addition of activators, SEB and TSST-1 (20 ng/mL final concentration each). Cells were incubated for 90 h. Then, Alamar Blue (20 uL/well) (Invitrogen, Cat DAL1100) was added for 6 h, and the plates were read with a fluorescence microplate reader at 546/580 nm (excitation/emission). For PBMC proliferation, cells were plated and activated as above but incubated for only 16 h prior to addition of Alamar Blue. Plates were read after 6 h.
SMILES,outcome,AC50
Cc1ccc2n[nH]nc2c1,inactive,
Cc1ccc(Nc2ccc(O)c3c2C(=O)c2ccccc2C3=O)cc1,inactive,
CN(CCOc1ccc(CC2SC(=O)NC2=O)cc1)c1ccccn1 (stereo not drawn),inactive,
CCc1c(C)cc(N)c(CC)c1N,inactive,
CCCCCCCCCCCCCCCCCC(=O)OCC(CC)CCCC (stereo not drawn),inactive,
O=C1CCCCCCCCCCCCCCO1,,13.9 µM (active)
CCn1c2ccccc2c2cc(N)ccc21,inactive,
c1ccc2sc(SN(C3CCCCC3)C3CCCCC3)nc2c1,,5.57 µM (active)
c1ccc2c(c1)c1cccc3ccc4cccc2c4c31,inactive,
CCCCC(CC)COCCC#N (stereo not drawn),inactive,
BrC1CCC(Br)C(Br)CCC(Br)C(Br)CCC1Br (stereo not drawn),inactive,
CC1COc2ccccc2N1C(=O)C(Cl)Cl (stereo not drawn),,20 µM (active)
CCCCCCCCC=O,inactive,
O=C=NC1CCC(CC2CCC(N=C=O)CC2)CC1 (stereo not drawn),inactive,
COC(=O)c1ccc(C)cc1,inactive,
CC(=O)Nc1ccccc1O,inactive,
C=C(C)C(=O)O[C@H]1C[C@@H]2CC[C@@]1(C)C2(C)C,,33.1 µM (active)
O=C(O)C[C@H](O)C[C@H](O)/C=C/c1c(C2CC2)nc2ccccc2c1-c1ccc(F)cc1,,1.37 µM (active)
C#C[C@]1(O)CC[C@H]2[C@@H]3CCC4=Cc5oncc5C[C@]4(C)[C@H]3CC[C@@]21C,inactive,

SMILES,outcome,AC50
O=P(c1ccccc1)(c1ccccc1)c1ccccc1,inactive,
CC(C)(COC(=O)c1ccccc1)COC(=O)c1ccccc1,inactive,
CCCCC(CC)COC(=O)/C=C\C(=O)OCC(CC)CCCC (stereo not drawn),inactive,
CC(C)Oc1ccccc1O,inactive,
CC(C)c1ccc(C(C)C)cc1,inactive,
CCCCCCCCCC=O,inactive,
C=C[Si](OCC)(OCC)OCC,inactive,
CC(=O)O[C@]1(C(C)=O)CC[C@H]2[C@@H]3C[C@H](C)C4=CC(=O)CC[C@]4(C)[C@H]3CC[C@@]21C,inactive,
CCCCC/C=C/C=C/C=O,,31.6 µM (active)
CC(=O)/C=C/C1=C(C)CCCC1(C)C,inactive,
N#Cc1ccc(CC(=NNC(=O)Nc2ccc(OC(F)(F)F)cc2)c2cccc(C(F)(F)F)c2)cc1,inactive,
O=[N+]([O-])c1cc(C(F)(F)F)ccc1Cl,inactive,
CC1CCC(C(C)CS)CC1S (stereo not drawn),,9.28 µM (active)
O=C(O)c1cn(-c2ccc(F)cc2)c2cc(N3CCNCC3)c(F)cc2c1=O,inactive,
Cc1ccc(O)c(C(C)(C)C)c1,,30.9 µM (active)
Nc1cc([N+](=O)[O-])ccc1Cl,inactive,
O=C(O)c1cn(C2CC2)c2cc(N3CCNCC3)c(F)cc2c1=O,inactive,
CNC[C@H](O)c1cccc(O)c1,inactive,
O=C1OC2(c3cc(Br)c(O)c(Br)c3Oc3c2cc(Br)c(O)c3Br)c2c(Cl)c(Cl)c(Cl)c(Cl)c21,,5.23 µM (active)
